Screening data from PubChem BioAssay.
AHR activator: activates the human aryl hydrocarbon receptor; P35869; AHR-responsive luciferase reporter cells, luminescence; activation, % at 5 µM; 320,000 tested, 2.5% active; in the data active = activation above about 47%
NTR1 ag: NTR1 (human) agonism | AID 493036 | 330,000 tested, 0.17% active | P30989 | activation, % at 20 µM | NTR1-U2OS beta-arrestin-GFP spot imaging, agonist mode;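 active = activation at or above 40% of the spot to cytoplasm intensity ratio, with at least 20 cells analyzed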
A3A deaminase: inhibitors of human APOBEC3A DNA deaminase; recombinant A3A, FAM/TAMRA ssDNA deamination fluorescence; P31941; inhibition, % at 20 µM; 330,000 tested, 0.41% active;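 active = at least 40% inhibition at 20 µM here, with at most 30% in a related deaminase screen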
APOBEC3G inh: blocks human APOBEC3G single-stranded DNA deamination | Q9HC16 | recombinant A3G, ssDNA deamination FAM/TAMRA fluorescence | inhibition, % at 20 µM | 330,000 tested, 0.28% active | AID 493012;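 active = inhibition of at least 40% at 20 µM, with no more than 30% in the related APOBEC3A deaminase screen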
Target sequence (Q9HC16 whole entry, looked up): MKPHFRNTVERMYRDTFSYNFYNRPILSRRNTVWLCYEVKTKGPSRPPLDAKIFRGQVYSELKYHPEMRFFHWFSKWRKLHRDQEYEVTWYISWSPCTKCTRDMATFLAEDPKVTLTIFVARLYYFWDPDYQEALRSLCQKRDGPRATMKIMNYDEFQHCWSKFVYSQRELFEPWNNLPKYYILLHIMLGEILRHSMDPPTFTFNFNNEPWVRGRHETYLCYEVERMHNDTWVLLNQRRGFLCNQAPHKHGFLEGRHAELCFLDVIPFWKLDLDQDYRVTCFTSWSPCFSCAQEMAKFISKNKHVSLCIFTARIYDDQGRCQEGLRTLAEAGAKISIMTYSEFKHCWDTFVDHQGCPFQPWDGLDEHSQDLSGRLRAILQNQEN
Each line names hits and unclear results; the compound was inactive in the other large screens. A selection: hits, their analogues and other compounds. The true share with any hit is near 3.2%.

Cn1c(=O)c(C(=O)COC(=O)c2cc(C3CC3)nc3ccccc23)c(N)n(Cc2ccccc2)c1=O	none
O=C(Nc1nccs1)c1sc2ccccc2c1Cl	AHR activator 47
CCN(C[C@H]1N[C@@](CC)(C(=O)OC)[C@H]2C(=O)N(C)C(=O)[C@@H]12)C(=O)COC	none
CC(=O)c1c(-c2ccc(C)cc2)nc2c3ccccc3ccn12	AHR activator 59
Cc1cccc(OCCCCCn2ccnc2)c1C	none
C/C(=N\NC(=O)c1cccnc1)c1cc2ccccc2o1	none
CN1CCN(C(=O)/C=C/c2c(F)cccc2Cl)CC1	none
O=c1[nH]c2cccc(F)c2n2cccc12	none
COc1ccccc1S(=O)(=O)N1CCNC(=O)C1	none
C=CCOc1ccc(/C=N/NC(=O)c2cc3c(OC)cc(OC)cc3[nH]2)cc1	AHR activator 68
Cc1sc2nc(SCC(=O)NCc3ccco3)[nH]c(=O)c2c1C	AHR activator 55
Cc1ccc2nc(SCC(=O)N/N=C/c3ccco3)cc(C)c2c1	none
O=C1C(Cc2ccc3[nH]ccc3c2)NC(=S)N1c1ccccc1 (stereo not drawn)	none
S=C1NCN(Cc2cccnc2)CN1c1cccc2ccccc12	none
Oc1ccccc1N1CCN(CC(O)COCc2ccccc2Cl)CC1 (stereo not drawn)	none
COc1cccc(-c2sc3ccc(OC)cc3c2C#CCCO)c1	AHR activator 69
CC(C)COC(=O)N1C[C@H](O)C[C@H]1C(=O)Nc1ccc(Cl)cc1	none
Cc1ccc(C(=O)Nc2ccc3cn[nH]c3c2)cc1S(=O)(=O)N1CCCCC1	AHR activator 55
O=[N+]([O-])c1cccc(-c2nc(NCc3ccccc3)c3ccccc3n2)c1	AHR activator 88.1
S=c1[nH]c(-c2ccccc2)cn1/N=C/c1ccc(Br)cc1	AHR activator 53.8
COC(=O)c1cc(C(=O)OCC(=O)c2ccc[nH]2)cc([N+](=O)[O-])c1	none
COc1cccc(-c2nc(CS(=O)(=O)CC(=O)N3CCN(c4ccccn4)CC3)c(C)o2)c1	AHR activator 57
CCCCN1C(=O)NC(c2ccc(OC)cc2)C(C(=O)OCc2ccccc2)=C1C (stereo not drawn)	none
CCCCCCCCCCCCCCCC(=O)OC(CC(=O)O)C[N+](C)(C)C (stereo not drawn)	none
O=C(Nc1cc2c(cc1C(=O)O)OCCCO2)c1ccc(C(F)(F)F)cc1	AHR activator 73
COc1c2occc2c(OC(C)=O)c2c(=O)cc(C)oc12	AHR activator 54
COc1ccc(-c2cn3cccc(C)c3n2)cc1F	AHR activator 69.8
CN(C)C(=O)CSc1nc2ccc(N3C(=O)c4ccccc4C3=O)cc2s1	none
NCCCn1c(C(=O)c2cc(Cl)c(N)c(Cl)c2)c2ccccc2[n+]1[O-]	AHR activator 72
CCc1nnc(NC(=O)c2cccnc2SC)s1	AHR activator 51
COc1cc(C(=O)NCc2ccncc2)cc(OC)c1OC	none
Cc1ccccc1NC(=O)COC(=O)Cc1cccc(C(F)(F)F)c1	none
O=C(Nc1ccccc1)N1CCCC(c2nc(-c3cccs3)no2)C1 (stereo not drawn)	AHR activator 70
CN1c2ccccc2C(O)=C(C(=S)Nc2ccc(F)c(Cl)c2)S1(=O)=O	AHR activator 52
CCOc1ccc(CN(CC)C(=O)c2ccc3c(c2)[nH]c(=O)c(=O)n3CC)cc1OC	none
O=C(Nc1nccs1)c1ccc2ccccc2n1	AHR activator 50
CCCCN(CC)c1nc(-c2ccncc2)nc2ccccc12	AHR activator 73
Cc1ccc(NC(=O)c2sccc2-n2cccc2)c(C)c1	none
CCOC(=O)C1CCCN(S(=O)(=O)c2cnc(Cl)c(Br)c2)C1 (stereo not drawn)	none
COc1cc(C)c(S(=O)(=O)NOCc2ccccc2)c(C)c1C	none
COc1ccc(/C=C/C(=O)Nc2cc(=O)n(C)c(=O)n2C)cc1	AHR activator 47
COc1ccc(N2C(=O)CN=C2Nc2nc(C)cc(C)n2)cc1	AHR activator 76
COc1ccc(C2CC(=O)N3CN(c4ccccc4F)CSC3=C2C#N)cc1OC (stereo not drawn)	APOBEC3G inh 46
CCOC(=O)c1[nH]c2ccccc2c1NC(=S)Nc1cccc(C)c1C	AHR activator 56
O=C(Nc1ccc2c(c1)OCO2)c1ccc(Br)o1	AHR activator 129
Cc1cc(C)nc(SCC(=O)N/N=C\c2sccc2C)n1	AHR activator 63
CCC(C)OC(=O)C[N+](C)(C)CCOC1CC2CCC1(C)C2(C)C (stereo not drawn)	none
O=C(CN1C(=O)c2cccc3cccc1c23)Nc1cccnc1	AHR activator 54
COc1ccc(Nc2cccccc2=O)cc1	none
CCc1ccccc1N1CSC2=C(C#N)C(c3ccccc3F)CC(=O)N2C1 (stereo not drawn)	none
Cc1oc(-c2ccccc2)nc1C(=O)Nc1nccs1	AHR activator 74
C/C(=N\N=c1/sc2ccccc2n1C)c1ccc(N2CCOCC2)cc1	AHR activator 53
O=C(O)Cc1sc(Nc2cccc3ccccc23)nc1-c1ccc(Cl)cc1	AHR activator 56
